# Laboratory results from the supplement of paper PMC6555819.
# Tested on: RARg homodimer (NR concentration 270 nM)
# Experiment: PBM binding z-score (relative to random genomic background probes); higher = stronger binding; sequences stand for … in GC…GCGATTGACAGCGTAGAATGAAGG
# Procedure, shortened: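 On custom Agilent 4×180K arrays, double-stranded probes with 34-nt variable regions carried direct-repeat seeds, single-nucleotide variants, half-site ablations or random human genomic background. Ligand-free nuclear receptor dimers were applied for 1 h, and binding was read with antibodies against each partner (one per run). Binding z-scores come from regression-normalized fluorescence, with the random background probes as reference.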
row,Sequence,PBM binding z-score
1,TCTCGGAGGACACAAAGGTCAGAGCTTTCCAGAG,5.32
2,CGTTCAAGGTCAAAGGTCAGTGAAGAGATGACGG,8.73
3,CCAGACAGGTGAGAAGGTAACTCAGCCTCGATTA,0.652
4,TAGCCTAGGTCATACAGGGGCCAGTATAGAAAGC,4.71
5,CCTACTGGGCCATTCAGAGGTCAATGATCATATG,3.43
6,CCTACTGGGCCGTTCAGAGGTCATTGATCATATG,2.47
7,ATATGTAGGTTATCTGGGGTCATTCAGACTAGGC,3.58
8,GATACAGGGTCAGCTACAGGCCAGAGTATGGAAA,4.29
9,CAAACTAGGTCAAGAGGTCAAAGTTCGCTTCCCG,7.43
10,ATCGAAAGGTCCAAGGTGAGTATACCCACCCGAA,1.08
11,ATATGTAGGATAGCTGGGGTCATTCAGACTAGGC,2.31
12,TCGTGTAGGTTACGGGGGCATTCAGGGATGAAGA,3.31
13,CGAACTACGTCATCCAGGACAGTGAATACATTGA,0.537
14,CGTCAAAGATCAAGGTAACGTAACAGAAAGCAGC,0.612
15,CGAACTAGGTCAAGGACAGTAAATCTCCGCACGC,4.54
16,AATACAGGGTCACGAGGCCAGAGTAGGTACGAAT,5.99
17,TCTAGTTGGTCACGGAGGACACACACGACGGGTA,2.32
18,CGTCCAAGGTCAGCGGGTCAGTGAAAGCGACGTG,6.61
19,ACGCGGAGGACAAAGGTCAGAGCTACGCCAGTGA,5.34
20,CCTTACGGGTCACGTGGTTATAGCACGACGAGCG,5.1

row,Sequence,PBM binding z-score
1,GGAACGAGGTCATTCGAGTTGATAGCATGGCGAT,6.21
2,TCTGCTAGGTCATCGATGGTCAGCTAATCTGCTA,4.88
3,ACTTAAGGGTCAACGAGGTTATAGCACGCGTATA,6.85
4,AATACAGGGTCATCGTACGCCAGAGTACGCACAG,4.81
5,ATCGAAAGGTCGACCAGGTGAGTATACACCGTTT,4.1
6,TTACCAAGGTGAACGGTCGTTGATGCACGCCTTG,0.84
7,CCTACTGGGCCAAAAAGGTCATTGATGCCGATAA,4.42
8,AGTCAAAGTTCAGGACGAGGTAACGTTAAGCACG,4.82
9,CGAACTAGGTCATTGACAGGACAATGAATAGTAA,4.69
10,TTACCAAGGTGAAAGGTCGTTGCTGCACGCCTTG,1.94
11,GCTAGTTGGTCAGTAAAATGTCACACACCGGTCG,0.697
12,TAGCCTAGGTCATGCGGGCCAATATAGTGTCGGC,4.36
13,CGTCCAAGGTCGAAGGTCAGTGAAGAGATGACGG,4.64
14,TCTAGTTGGTCACGGAGGGCACACACGACGGGTA,2.4
15,CCTGCTAGGTCATGGTCAGCGAATCTACAGTATG,4.93
16,CCTTACGGGTCACTGACAGGTTATAGCGTTTGGA,4.55
17,ACTTACGGGTCTACGAGGTTATAGCACGCGTATA,0.586
18,ACTCGGATGACAAAGGTCAGAGCTACGCCAGTGA,4.66
19,CCTACTGGGCCACGAAAGGCCATTGATTCAGTGA,0.725
20,ATCGAAAGGTCGACGAGGTGAGTAAACACCGTTT,4.12
